# Screens as filed in PubChem BioAssay.
# Shown are actives, neighbours in structure and some others; about 16% of the full set was active somewhere.
# TDP1 inh – qHTS Assay for Inhibitors of Tyrosyl-DNA Phosphodiesterase (TDP1). recombinant TDP1, AlphaScreen DNA substrate cleavage. Potency, µM (doses to about 130 µM), without a hit: top-dose activity change, negative = inhibition, usual class: inhibitors. 0.28% of 350,000 active. AID 485290, 2010; note: potency is the fitted concentration of half-maximal effect; % is set by controls: 0 for no effect and ±100 for the full control effect; nearly all actives have a fitted effect of over 40% in size
# Target sequence (Q9NUW8 whole entry, looked up): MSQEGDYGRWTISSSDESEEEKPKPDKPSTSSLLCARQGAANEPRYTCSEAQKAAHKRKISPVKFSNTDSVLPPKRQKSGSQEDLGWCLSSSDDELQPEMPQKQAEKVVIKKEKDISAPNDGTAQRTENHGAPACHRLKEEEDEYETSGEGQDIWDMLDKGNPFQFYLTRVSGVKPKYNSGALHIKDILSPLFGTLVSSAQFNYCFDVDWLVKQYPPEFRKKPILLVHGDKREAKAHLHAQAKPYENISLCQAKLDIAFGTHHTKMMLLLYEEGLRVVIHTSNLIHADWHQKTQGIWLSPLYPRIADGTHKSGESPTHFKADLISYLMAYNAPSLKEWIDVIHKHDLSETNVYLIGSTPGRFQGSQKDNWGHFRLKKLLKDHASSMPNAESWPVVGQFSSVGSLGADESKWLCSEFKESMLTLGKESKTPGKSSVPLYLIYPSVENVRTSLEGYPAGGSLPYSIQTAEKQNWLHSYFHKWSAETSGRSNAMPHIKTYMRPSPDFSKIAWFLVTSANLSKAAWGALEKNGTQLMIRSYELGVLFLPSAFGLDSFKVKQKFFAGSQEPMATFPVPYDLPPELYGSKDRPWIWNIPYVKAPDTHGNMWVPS
#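 Compounds were preincubated with Tdp1 (1 nM final) for 15 min at room temperature before substrate (15 nM final) started a 5 min reaction; beads (10 ug/ml final) were then added for 10 min before AlphaScreen detection.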
# uPA generation – qHTS for Inhibitors of Cell Surface uPA Generation | cell surface uPA generation assay, qHTS | Potency, µM (series often up to 38.3 µM), for the others: at the top dose activity change, negative = inhibition, usual class: inhibitors | 0.31% of 330,000 active; active = well fitted inhibition curve with a large enough effect; inconclusive = small, poorly fitted or top-dose-only effect; inactive = no such curve, though single readings can be large or run the other way; tested in mouse RAW 264.7 cells; note: potency is the fitted concentration of half-maximal effect; % is set by controls: 0 for no effect and ±100 for the full control effect; nearly all actives have a fitted effect of over 55% in size
# miR-21 reporter – qHTS Assay for Modulators of miRNAs and/orActivators of miR-21; HeLa miR-21 FLuc reporter, luciferase, 48 h; Potency, µM (titrated, usually from 38.3 µM), for the others: at the highest dose activity change, positive = activation, most hits filed as activators; 340,000 tested, under 10 active; AID 2288, 2010;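 note: % of control where 0% means no effect; miR-21 action dims this reporter so a rising signal means less miR-21 action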
#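 HeLa cells endogenously expressing miR-21, stably carrying CMV-driven firefly luciferase with a downstream miR-21 binding site, 2000 cells/well. Titrations up to approximately 40 uM, 48 hours; luciferase luminescence read.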
# TDP1 cell noCPT – qHTS for Inhibitors of human tyrosyl-DNA phosphodiesterase 1 (TDP1): qHTS in cells in absence of CPT; DT40 Tdp1-/- hTDP1 cells, no CPT, ATP luminescence, 48 h; Potency, µM (titrated, usually from 46.2 µM), inactives show at the top dose activity change, negative = growth inhibition, hits mostly inhibitors; 15% of 420,000 active; note: potency is the fitted concentration of half-maximal effect; % is set by controls: 0 for no effect and ±100 for the full control effect; nearly all actives have a fitted effect of over 55% in size
#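 Stably hTDP1-transfected Tdp1-null chicken DT40 cells were treated with library compounds minus camptothecin and grown for at least 48 hr at 37 °C, after which cellular ATP was quantified by luminescence.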
# DT40 TDP1 CPT – qHTS for Inhibitors of human tyrosyl-DNA phosphodiesterase 1 (TDP1): qHTS in cells in presence of CPT; 12% of 420,000 active; Potency, µM (titrated, usually from 46.2 µM), without a hit: top-dose activity change, negative = growth inhibition, actives largely listed as inhibitors; chicken DT40 Tdp1-/-;hTDP1 cells + 20 nM CPT, ATP luminescence, 48 h; note: potency is the fitted concentration of half-maximal effect; % is set by controls: 0 for no effect and ±100 for the full control effect; nearly all actives have a fitted effect of over 55% in size
#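 Chicken DT40 Tdp1-/- cells complemented with human TDP1, 400 cells/well, exposed to compounds plus 20 nM camptothecin for at least 48 h at 37 C; viability read as ATP content by CellTiter-Glo luminescence.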
# * = called active by the depositor; ? = inconclusive; nt = no result given; ! = a repeat was not active; [ ] = dose if it differs, or a comment. Unless noted, calls come from the whole dose curve; as a rule, active = well fitted curve in the direction sought with a large enough effect; inconclusive = small, poorly fitted or top-dose-only effect, or another doubt; inactive = no such curve, though single readings can be large; an effect the other way counts as inactive or inconclusive.
SMILES,TDP1 inh,uPA generation,miR-21 reporter,TDP1 cell noCPT,DT40 TDP1 CPT
CC1=NN(C(=O)c2ccccc2Cl)C(O)(c2ccccc2)C1 (stereo not drawn),2%,-1%,-8%,4%,-7%
Cc1cc(/C=N/NC(=O)C(O)(c2ccccc2)c2ccccc2)c(C)n1-c1ccccc1,5%,2%,-7%,?,?
COc1ccc2nc(NC(=O)c3ccccc3F)sc2c1,1%,10µM*,-15%,?,-24%
Cc1ccccc1-n1c(SCC(=O)c2ccccc2)nnc1-c1ccc(F)cc1,0%,nt,?,?,?
Cc1c(NC(=O)c2ccc3c(c2)C(=O)N(Cc2ccco2)C3=O)cccc1C(=O)O,-12%,2%,-1%,-4%,-7%
O=C(NN1CCOCC1)c1ccco1,0%,4%,nt,?,0%
COc1ccc(S(=O)(=O)N(C(=O)C(C)C)c2ccc3oc(=O)sc3c2)cc1,7%,nt,0%,16µM*,10µM*
COc1ccc2oc(=O)c(C(=O)N3CCN(c4cc(Cl)ccc4Cl)CC3)cc2c1,6%,nt,-2%,nt,nt
Cc1cc(C)nc(SCc2nnc(SCC#N)n2-c2cccc(Cl)c2)n1,7%,-6%,-19%,21µM*,?
Cc1ccc(NS(=O)(=O)c2ccccc2Cl)c2c1CC(C)(C)O2,-2%,3%,-5%,14µM*,20µM*
Cc1nn(CC(=O)OCC(=O)NCCc2ccc(S(N)(=O)=O)cc2)c(C)c1[N+](=O)[O-],0%,-11%,nt,18%,14%
O=C1c2[nH]nc(-c3ccccc3O)c2C(c2ccccc2F)N1Cc1ccncc1 (stereo not drawn),-2%,nt,?,?,?
CCOC(=O)c1cc(NC(=O)Nc2nc3ccccc3s2)c(C)nc1C,-2%,0%,-15%,?,?
OCCCNc1ncnc2c1[nH]c1ccccc12,nt,1%,-21%,-16%,-10%
O=C(NCC(=O)N(Cc1ccc(F)cc1)C(C(=O)NCC1CCCO1)c1ccccc1)c1ccco1 (stereo not drawn),nt,-1%,0%,-4%,-22%
CCOC(=O)N1CCC(N2Cc3cccc(C(=O)Nc4ccc(N(CC)CC)cc4C)c3C2=O)CC1,17%,6%,5%,16µM*,?
CCC(C)[C@H]1CNC(=S)N1CCC12CC3CC(CC(C3)C1)C2 (stereo partly drawn),1%,8%,0%,15µM*,16µM*
COC(=O)/C=C\c1cc(O)ccc1O,9%[56.1 µM],nt,nt,0.6µM*,0.6µM*
O=C(NCCCNC(=O)c1cccs1)c1cccs1,2%,1%,-8%,9.2µM*,8.2µM*
O=C(NC(=S)NCCC1=CCCCC1)c1cncc(Br)c1,0%,-8%,-15%,-7%,3%
Cc1nc2ccc(C(=O)N(C)Cc3ccco3)cn2c1N(C)CC1CCCCC1,nt,nt,nt,13µM*,18µM*
CCOc1ccc(-c2cc(NC(=O)Nc3ccc(Cl)cc3)c(C(=O)OC)s2)cc1,0%,nt,-18%,21µM*,?
COc1ccc(C2C3=C(CCCC3=O)Nc3nc(SCc4ccc(C(=O)O)cc4)nn32)cc1OC (stereo not drawn),-8%,17%,-6%,-19%,-2%
C/C(=N/n1cnnc1)c1cccnc1,2%,1%,-4%,7%,8%
COc1ccc(S(=O)(=O)Cc2ccc(C(=O)NC3CCCCCC3)o2)cc1,2%,-2%,-4%,?,15µM*
SMILES,TDP1 inh,uPA generation,miR-21 reporter,TDP1 cell noCPT,DT40 TDP1 CPT
Cc1ccc(C2C3=C(CC(C)(C)CC3=O)NC3=C2C(=O)c2ccccc23)cc1 (stereo not drawn),0%,0%,10%,18µM*,21µM*
COc1ccc2c(c1OC)C(=O)O[C@H]2C1c2c(cc3c(c2OC)OCO3)CCN1C (stereo partly drawn),12%[56.1 µM],nt,nt,?,16µM*!
COc1ccc(S(=O)(=O)N2CCCCC2c2cc(C(=O)NCc3ccccc3)no2)cc1 (stereo not drawn),nt,nt,nt,?,26µM*
CC(=O)Nc1ccc(-c2csc(NC(=O)C3CC(=O)N(c4ccc5c(c4)OCCO5)C3)n2)cc1 (stereo not drawn),1%,0%,2%,21µM*,18µM*
COC(=O)[C@H](CC(C)C)N(Cc1ccccc1)S(=O)(=O)N(Cc1ccccc1)[C@@H](CC(C)C)C(=O)OC,0%,-4%,nt,12µM*,21µM*
COc1ccc(C)cc1NC(=O)c1c2c(nc3ccccc13)C(=O)N(C1CCCCC1)C2,10%,nt,?,3.7µM*,16µM*
CC[N+](CC)(CC#Cc1ccccc1)CC#Cc1ccccc1,5%,-14%,?,2.1µM*,2.6µM*
COc1ccc(CN2CCCC(N3CCN(c4ccc(OC)cc4)CC3)C2)cc1 (stereo not drawn),nt,0%,2%,-17%,-1%
COC(=O)[C@]12CCCCC=C1N(Cc1ccco1)C(=O)[C@H](CC(=O)NCCCN1CCCC1=O)C2,nt,nt,nt,-1%,4%
CCCCN(C)S(=O)(=O)c1cc(-c2nnc3c4ccccc4c(C)nn23)ccc1C,4%,nt,-12%,7.3µM*,3.7µM*
Cc1cc(C(=O)CN2CCC(C)CC2)c(C)n1-c1ccccc1F,1%,0%,22%,16µM*,?
Cc1c(C(c2ccc(Br)cc2)c2c(C)n(C)n(-c3ccccc3)c2=O)c(=O)n(-c2ccccc2)n1C,nt,0%,-7%,?,-10%
Cc1ccc(-n2ncc3c(N(CC(C)C)CC(C)C)ncnc32)c(C)c1,-5%,nt,10%,?,21µM*
NNC(=O)Nc1cccc(C(F)(F)F)c1,5%,0%,-1%,19%,-7%
COc1ccc(CNc2nc(-c3ccccc3)nc3ccccc23)cc1OC,nt,3%,-7%,?,-3%
COCCN1CC(C(=O)N2CCC(Oc3ccccc3OC)CC2)CCC1=O (stereo not drawn),2%,3%,-2%,-10%,10%
OCCN(CCO)c1nc(-c2ccccc2)nc2c1oc1ccccc12,5%,2%,0%,?,16µM*
COC(=O)[C@]12CCCCC=C1N(CCC1=CCCCC1)C(=O)[C@H](CC(=O)N1CCN(C(=O)C3CC3)CC1)C2,nt,nt,nt,16µM*,?
COCCOC(=O)c1c(C)n(C)c2ccc(OC(=O)N3CCOCC3)cc12,6%,0%,1%,-20%,-9%
O=C(Nc1ccccc1N1CCCC1)c1ccc([N+](=O)[O-])o1,9%,?,8%,?,23µM*
CC(C)C(=O)NC(c1ccc([N+](=O)[O-])cc1)c1c(O)ccc2ccccc12 (stereo not drawn),8%,nt,?,?,18µM*
Cc1c(C(=O)N2CCc3ccccc3C2)oc2ccc(S(=O)(=O)N3CCCCCC3)cc12,3%,-12%,0%,18µM*,23µM*
CCCCCCSc1cccc(-c2nc3ccc(Cl)cn3c2NCc2ccccc2)c1,-5%,12%,nt,23µM*,21µM*
